According to the supplement of paper PMC4166925:
± gives the standard deviation of the averaged measurements. Over roughly 33,000 sequences, “E-score (dimensionless, -0.5 to 0.5)” has its median near -0.046; the highest 2% begin near 0.36. The entries come from a sample that favours the highest values as a whole.

System: T1, SpTbr T-box DNA-binding domain (GST fusion)
T1 sequence: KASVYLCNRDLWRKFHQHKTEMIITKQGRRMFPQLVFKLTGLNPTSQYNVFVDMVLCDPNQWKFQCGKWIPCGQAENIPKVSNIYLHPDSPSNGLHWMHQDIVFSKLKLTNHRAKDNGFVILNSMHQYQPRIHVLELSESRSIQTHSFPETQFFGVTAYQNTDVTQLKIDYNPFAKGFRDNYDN
Test: PBM E-score of 8-mer (E-score (dimensionless, -0.5 to 0.5)); Tbr is Tbrain of the sea star Patiria miniata (Pm) or the sea urchin Strongylocentrotus purpuratus (Sp); higher = stronger binding preference
Settings: the construct has about 5 more residues each side
In short: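 Universal Agilent oligonucleotide arrays, made double-stranded by primer extension, were incubated with 200 nM GST-fused Tbr T-box DNA-binding domain in PBS (pH 7.5). The protein was expressed in BL21 E. coli at 20 °C and purified by glutathione affinity chromatography. After scanning and quantification, the Universal PBM Analysis Suite assigned an enrichment E-score to each ungapped 8-mer, averaged over duplicate arrays.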

Sequence | PBM E-score of 8-mer
GGCGCTAA | 0.4 ± 0.035
AAACGTGG | 0.144 ± 0.0096
TGGTGTAA | 0.292 ± 0.059
TGCGTTAA | 0.208 ± 0.026
CTTAGTGA | 0.0752 ± 0.0019
GCTCATAC | -0.0299 ± 0.01
CCGTGTGC | 0.0129 ± 0.03
CGATGCAG | -0.164 ± 0.022
ACACATTG | 0.368 ± 0.01
ACACGCCA | 0.205 ± 0.0044
TGCGCTAA | 0.191 ± 0.035
CAACACCG | 0.312 ± 0.0065
ATAAGTCA | -0.102 ± 0.017
GCTGTGAA | 0.4045 ± 0.0013
CTTTTCGA | -0.087 ± 0.018
AGATCTTC | 0.0938 ± 0.043
ATCTCAAC | 0.00654 ± 0.026
ACTTTCGC | 0.328 ± 0.038
AGTCGCAC | 0.387 ± 0.0041
AAGTGTCA | 0.46288 ± 2.8e-05
GAGGTGGC | 0.3855 ± 0.0037
AACACTCA | 0.31 ± 0.0041
GATTCAGA | -0.233 ± 0.061
CAGAGCGC | -0.00751 ± 0.044
AACGCAAA | 0.0563 ± 0.092

Sequence | PBM E-score of 8-mer
CGCGTGAC | 0.355 ± 0.02
GATGCGAC | 0.216 ± 0.022
AAGGTGGG | 0.242 ± 0.042
AAGGTGCC | 0.364 ± 0.0073
CTCGTATA | -0.142 ± 0.0069
CCACTTTC | 0.0779 ± 0.016
AACACGTC | 0.372 ± 0.009
ATGGACAA | 0.101 ± 0.003
TACACTCA | 0.137 ± 0.013
CGTGCCAA | 0.306 ± 0.03
GCAGTGGA | -0.261 ± 0.065
AGCAGGTA | -0.132 ± 0.031
ATTCGCGG | 0.275 ± 0.026
CATAGAGA | -0.161 ± 0.012
TCATTTAA | -0.193 ± 0.036
AGCCAGAA | -0.268 ± 0.024
CATTCGCC | -0.147 ± 0.039
ACGCGCCG | 0.227 ± 0.11
AGGCGAGC | -0.233 ± 0.11
ATTTGTGG | 0.075 ± 0.012
GTCGCGTA | 0.0514 ± 0.011
GCGTGCGA | 0.317 ± 0.025
AGAGTGAC | 0.145 ± 0.013
GCGAGAAC | 0.393 ± 0.0087
GTGTTAAC | 0.4543 ± 0.0026

Sequence | PBM E-score of 8-mer
AGTGTGAG | 0.4646 ± 0.0021
ACAAGTGT | 0.381 ± 0.019
CTACTTGA | 0.0916 ± 0.062
CCGAAATC | -0.048 ± 0.0049
TATGAACA | -0.0802 ± 0.022
CTGACAAA | 0.0345 ± 0.084
AGTCACAG | 0.0674 ± 0.028
CACCTATA | 0.392 ± 0.015
ACGGCAGT | -0.173 ± 0.031
GAGTGAGA | 0.346 ± 0.023
CATTCGTA | -0.0369 ± 0.038
CACCTCTA | 0.416 ± 0.0043
ACACATAG | 0.306 ± 0.018
TGTTAACA | 0.421 ± 0.029
CAACGGTC | 0.11 ± 0.036
AAAGTGTA | 0.112 ± 0.073
CCCAATGA | -0.198 ± 0.013
CAGCGCGA | 0.199 ± 0.0059
CCATAAGG | -0.0717 ± 0.0012
ATGTGTCC | 0.144 ± 0.014
CCCCTTCG | -0.137 ± 0.046
ATGACCTA | -0.132 ± 0.046
GTTGTTGA | 0.239 ± 0.044
CACACACG | 0.233 ± 0.057
GCAGAGAA | -0.328 ± 0.0058

Sequence | PBM E-score of 8-mer
CGAGTAGC | 0.0635 ± 0.0055
ATTAAGAC | -0.0771 ± 0.015
GGAGGTCA | 0.0169 ± 0.067
ACTGTGAT | 0.242 ± 0.0029
AACGTTAT | 0.0135 ± 0.06
CGGAGATA | 0.0372 ± 0.0019
GTACTATA | -0.112 ± 0.079
CTAGCACA | 0.271 ± 0.018
GGTGTCTA | 0.292 ± 0.0045
ACCAGCTA | -0.0508 ± 0.0037
GGTGAAAA | 0.126 ± 0.095
TCACACAA | 0.435 ± 0.0069
GCCGACAA | 0.161 ± 0.014
GGGGTGAC | 0.293 ± 0.043
GCCTAAGC | -0.159 ± 0.006
ATTGTCAC | 0.399 ± 0.013
CCAGGTGA | 0.306 ± 0.012
CCCACCAC | -0.00552 ± 0.018
GGTGGGGA | 0.248 ± 0.033
ATGCATCA | 0.0819 ± 0.023
GACAATGA | 0.176 ± 0.0013
ACACTCTA | 0.325 ± 0.017
AAGCGTGA | 0.415 ± 0.01
ACACCATC | 0.3674 ± 0.0022
AACACAGC | 0.115 ± 0.086

Sequence | PBM E-score of 8-mer
GGCGGCCA | -0.156 ± 0.03
CGAGGTCA | 0.0539 ± 0.041
ACACTTTC | 0.402 ± 0.027
AGCCAACT | -0.173 ± 0.045
ACGCAAGC | -0.101 ± 0.061
AAGCGAGG | 0.115 ± 0.03
CACCTTGC | 0.389 ± 0.013
GCACACGA | -0.113 ± 0.11
CACAGGTG | 0.453 ± 0.005
CAAGTGTG | 0.453 ± 0.0056
AACTGACT | -0.141 ± 0.043
CTCCAAGA | -0.0401 ± 0.032
ACACTGTA | 0.172 ± 0.036
CGGCGTGA | 0.33 ± 0.047
ATGTGCTA | 0.328 ± 0.024
AAACACCG | 0.155 ± 0.0066
GGTGTCAA | 0.4808 ± 0.0038
CTTAACCC | -0.000625 ± 0.011
CTGCGAAC | 0.365 ± 0.0088
ACTCACAT | 0.124 ± 0.049
CAAGGTCC | -0.257 ± 0.041
ATTCACGG | 0.259 ± 0.00064
CATATCTA | -0.24 ± 0.025
GGTGAGAA | 0.4745 ± 0.0016
AGATGTGC | 0.161 ± 0.011

Sequence | PBM E-score of 8-mer
AGCTGTTG | 0.208 ± 0.0081
CACCTACA | 0.371 ± 0.014
AAGGTTAG | -0.0571 ± 0.0011
CCACCTCC | 0.324 ± 0.0077
CCTCACAA | 0.233 ± 0.0063
ATGGGGGG | -0.172 ± 0.0088
CCCTTAGG | 0.00499 ± 0.015
AGTTCGCG | 0.296 ± 0.038
CGAGGTAC | -0.11 ± 0.026
AACACGTT | 0.367 ± 0.044
ATTGGTCC | -0.197 ± 0.039
CGGCGTGC | 0.00958 ± 0.15
AATGGCTG | -0.183 ± 0.012
AAGGCGTA | 0.153 ± 0.028
ATGTGAGA | 0.414 ± 0.018
ATTGAAGG | -0.0895 ± 0.13
CCGGTGTC | 0.18 ± 0.047
AGACTTAT | 0.00662 ± 0.019
AGTGAGAC | 0.169 ± 0.04
ACTAGGTC | -0.14 ± 0.024
AGCGTCAA | 0.317 ± 0.0075
GGCCCAGA | -0.2892 ± 0.0023
ATTTGGGC | -0.181 ± 0.017
ATTCACTG | 0.0169 ± 0.045
ACGTGTCG | 0.362 ± 0.015

Sequence | PBM E-score of 8-mer
TCATTACA | -0.0133 ± 0.029
ACTTGCTG | -0.0473 ± 0.073
GCGTGCTA | 0.21 ± 0.019
CGATGTCA | 0.1339 ± 0.00055
CAGAGTCG | 0.144 ± 0.077
GTTGACAA | 0.389 ± 0.016
AGTTGTTA | 0.369 ± 0.04
CCACCTTA | 0.213 ± 0.01
CGCTGGCC | -0.032 ± 0.027
ACACTTCG | 0.409 ± 0.0085
ATCAGATA | -0.0339 ± 0.043
AAGTTGGT | -0.0114 ± 0.097
ACTCGACA | 0.24 ± 0.029
TAAGGTGA | 0.331 ± 0.021
ACGTGACA | 0.3127 ± 0.0018
AGTGCCAA | 0.359 ± 0.0081
AAGGTACG | -0.0434 ± 0.066
GAATCGTA | -0.0254 ± 0.00061
AAGGTGAC | 0.381 ± 0.026
AGAGGAGC | -0.0105 ± 0.083
ATCACCCC | 0.232 ± 0.013
TCTGACAA | -0.0245 ± 0.056
TAAAGAAA | -0.13 ± 0.11
CAGCTACG | -0.036 ± 0.0027
